About 380 (0.12%) of roughly 310,000 compounds were called active.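 The calls were made as follows: active = B-score of the integrated fluorescence ratio above library mean plus 3 SD, and starting fluorescence ratio within library mean plus 5 SD; inactive = the rest.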 For the sample, actives were picked, then their nearest neighbours and some compounds at random.
Each compound was assayed against Short transient receptor potential channel 6 (Mus musculus) (UniProt Q61143) (assay: small molecules opening TRPC6 cation channel – cell-based, HEK293, membrane potential dye, primary screen (AID 2550;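 also: higher score means more depolarization so channel activation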)). Conditions: HEK293-TRPC6 membrane potential dye fluorescence, at 10 µM; active compounds read high.
Sequence of Short transient receptor potential channel 6 (Mus musculus) (Q61143 whole entry, looked up): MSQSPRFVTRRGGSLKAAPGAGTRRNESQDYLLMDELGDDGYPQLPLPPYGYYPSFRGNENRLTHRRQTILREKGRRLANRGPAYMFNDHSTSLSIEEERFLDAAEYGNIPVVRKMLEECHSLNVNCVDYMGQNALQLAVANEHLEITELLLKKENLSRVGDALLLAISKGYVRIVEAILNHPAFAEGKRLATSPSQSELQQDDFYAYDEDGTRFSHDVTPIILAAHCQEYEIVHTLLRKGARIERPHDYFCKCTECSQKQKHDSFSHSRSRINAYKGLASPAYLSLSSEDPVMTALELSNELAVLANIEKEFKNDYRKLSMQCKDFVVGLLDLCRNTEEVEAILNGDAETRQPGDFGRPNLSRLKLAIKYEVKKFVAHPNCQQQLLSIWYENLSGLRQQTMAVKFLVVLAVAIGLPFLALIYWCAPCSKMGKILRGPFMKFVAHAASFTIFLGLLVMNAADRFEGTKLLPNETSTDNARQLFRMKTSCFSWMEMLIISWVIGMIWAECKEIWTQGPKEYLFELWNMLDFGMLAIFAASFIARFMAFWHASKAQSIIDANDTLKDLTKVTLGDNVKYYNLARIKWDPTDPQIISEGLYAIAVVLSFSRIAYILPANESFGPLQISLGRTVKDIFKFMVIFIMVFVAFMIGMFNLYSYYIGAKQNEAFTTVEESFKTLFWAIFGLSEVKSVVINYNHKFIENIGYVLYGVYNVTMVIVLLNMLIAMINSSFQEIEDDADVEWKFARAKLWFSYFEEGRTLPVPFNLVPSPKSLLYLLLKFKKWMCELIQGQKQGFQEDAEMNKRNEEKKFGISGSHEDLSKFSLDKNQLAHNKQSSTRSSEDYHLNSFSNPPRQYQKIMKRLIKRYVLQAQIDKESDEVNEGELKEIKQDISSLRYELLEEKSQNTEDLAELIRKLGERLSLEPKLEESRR

| SMILES | B-score |
| --- | --- |
| Cc1ccc(-c2csc(NCCc3nc4cc(Cl)c(Cl)cc4n3CCOCCO)n2)cc1 | inactive |
| COc1ccc(-n2ncc3c2CC(C)(C)CC3NC(=O)CCc2c(C)noc2C)cc1 (stereo unspecified) | inactive |
| CN(C(=O)CC(NC(=O)c1ccccc1)(c1ccccc1)c1ccccc1)c1ccccc1 | inactive |
| CC(C)C(c1nnnn1C(C)(C)C)N1CCN(Cc2cccnc2)CC1 (stereo unspecified) | inactive |
| COc1ccc(C(C)C)cc1S(=O)(=O)Nc1ncn[nH]1 | inactive |
| CCCCn1c(N)c(N(CCOC)C(=O)c2cccc(OCc3ccccc3)c2)c(=O)[nH]c1=O | inactive |
| O=C(CN1C2=NCCN2c2ccccc21)c1cccs1 | inactive |
| COc1cccc(OC)c1C(=O)Nc1c(C(=O)N2CCN(c3ccccn3)CC2)oc2ccccc12 | inactive |
| CCC(C(=O)OC)n1cnc2scc(-c3ccc(C)cc3)c2c1=O (stereo unspecified) | inactive |
| CCOC(=O)c1sc2nc(CSCC(=O)OCc3ccc(C(=O)OC)o3)[nH]c(=O)c2c1C | 18.9 (active) |
| CCCCn1c(O)c(N=NC(=O)Cn2c(C(F)(F)F)nc3ccccc32)c2ccccc21 | inactive |
| O=C(c1ccc(Cl)cc1)n1cnc2ccccc21 | inactive |
| Cc1ccc(C)c(-c2nnc(NC(=O)CS(=O)(=O)c3ccccc3)o2)c1 | inactive |
| C[C@]1(C(=O)NCCc2c[nH]c3ccccc23)C=C[C@@H](Cc2ccccc2)N1C(=O)c1ccccc1 | inactive |
| CCOC(=O)CC1C(=O)NCCN1c1nc2c(C)cccn2c(=O)c1/C=C1\SC(=S)N(C(C)CC)C1=O (stereo unspecified) | 26.7 (active) |
| CCn1ccnc1CNC(=O)CC1C(=O)NCCN1Cc1ccc(F)cc1Cl (stereo unspecified) | inactive |
| O=C(NCc1ccccc1)C(c1ccco1)N(C(=O)c1csnn1)c1ccccc1F (stereo unspecified) | inactive |
| CC(C)Cc1oc(C(=O)O)cc1CN | inactive |
| CCOc1cc(-c2conc2N)cc(OCC)c1OCC | inactive |
| CCOCCCNCc1ccc(OCc2ccc(F)cc2)c(OC)c1 | inactive |
| Cc1cccc2[nH]c(CN(C)C(=O)C3CCC(=O)N(CCc4ccccc4)C3)nc12 (stereo unspecified) | inactive |
| CC(C)(C)NC(=O)C(=O)NCc1ccncc1 | inactive |
| O=C(CSc1nnc(Cn2cnc3ccccc32)o1)c1ccccc1 | inactive |
| O=C(Nc1cc(-c2nn(CC(=O)N3CCCCC3)c(=O)c3ccccc23)ccc1N1CCOCC1)c1ccc(Cl)cc1 | inactive |

| SMILES | B-score |
| --- | --- |
| Cc1nn(C)c(C)c1S(=O)(=O)N1CCC(CO)(Cc2ccc(Cl)cc2)CC1 | inactive |
| COc1c(O)ccc2c1CN1CCc3cc4c(cc3C1C2)OCO4 (stereo unspecified) | inactive |
| Cc1cccc(NC(=O)C(C)N2C(=O)C3C4CC(C(Br)C4Br)C3C2=O)c1 (stereo unspecified) | inactive |
| CC(=O)c1cc2c(cc1NC(=O)CN1CCCCCC1)OCO2 | inactive |
| COC(=O)c1ccc(NC(=O)CSc2nnc(CNc3ccc(OC)cc3)n2C)cc1 | inactive |
| Nc1c(C(=O)c2cccs2)sc2nsc(SCCN3CCCCC3)c12 | 19.2 (active) |
| O=C1C2C3C=CC(C4CC34)C2C(=O)N1/N=C/c1ccc(-c2ccccc2[N+](=O)[O-])o1 (stereo unspecified) | inactive |
| C=CCc1ccc(OCCOc2cccc(/C=N/n3cnnc3)c2)c(OC)c1 | inactive |
| N#C/C(=C/c1ccc(N2CCCCC2)o1)C(=O)NCCc1c[nH]c2ccccc12 | 33.2 (active) |
| COc1cc(/C=C2/SC(=S)N(Cc3ccccc3)C2=O)cc(OC)c1O | inactive |
| Cc1c(S(=O)(=O)NC(C)c2ccccc2)c(=O)n(C)c(=O)n1C (stereo unspecified) | inactive |
| CCn1cc(/C=C2/SC(=S)NC2=O)c(C)n1 | inactive |
| COCCOC(=O)c1sc(=S)n(CCOC)c1N | inactive |
| Oc1ccc(CNc2ccccc2O)cc1 | inactive |
| O=C(COc1cc2oc(=O)c3c(c2cc1Cl)CCC3)NCCCN1CCOCC1 | inactive |
| CCOc1ccc(NC(=O)C2CCN(C(=O)N3CCOc4ccccc43)CC2)cc1 | inactive |
| COc1ccc(CNC(=O)COC(=O)/C=C/c2ccc(S(=O)(=O)N3CCOCC3)cc2)cc1 | inactive |
| OCc1nc(CO)n(Cc2ccccc2)n1 | inactive |
| CC(C)(C)n1nnnc1C(c1ccccc1F)N1CCN(C(=O)c2ccco2)CC1 (stereo unspecified) | inactive |
| O=C1CSC2=NCN(c3ccccc3)CN12 | inactive |
| CCOC1CCCCC1NS(=O)(=O)c1ccc(Cl)cc1 (stereo unspecified) | inactive |
| COc1ccc(S(=O)(=O)n2nc(C)c(S(=O)(=O)N3CCOCC3)c2C)cc1 | inactive |
| CC(C)(C)n1nnnc1C(c1ccc(Cl)cc1)N1CCSCC1 (stereo unspecified) | inactive |
| COc1cc(CNCCN(C)C)ccc1OCc1c(F)cccc1Cl | 12.5 (active) |

| SMILES | B-score |
| --- | --- |
| COCC1CCN(C(=O)C2CCC(=O)N(Cc3cccc(C(F)(F)F)c3)C2)CC1 (stereo unspecified) | inactive |
| CCOCCCN(C)C1CCN(C(=O)c2oc3ccccc3c2NC(=O)Cc2cccc([N+](=O)[O-])c2)CC1 | inactive |
| COc1ccc(S(=O)(=O)NCC(=O)NC2CC2)cc1OC | inactive |
| CC(=O)c1ccc(N2CCN(S(=O)(=O)c3c(C)[nH]c(=O)[nH]c3=O)CC2)cc1 | inactive |
| CCOC(=O)c1nc(-c2ccc3c(c2)OCO3)[nH]c1C | inactive |
| COC(=O)[C@@H](Cc1ccccc1)NC(=O)NCCc1ccccc1 | inactive |
| N#Cc1ccc(-c2ccc(Cl)cc2)nc1Oc1ccc(F)cc1 | inactive |
| CCOC(CNC(=O)C(=O)NCC(c1ccco1)N1CCN(c2ccc(OC)cc2)CC1)OCC (stereo unspecified) | inactive |
| Cc1cccc(N2CCN(C(c3ccc(N(C)C)cc3)c3nnnn3C(C)(C)C)CC2)c1C (stereo unspecified) | inactive |
| CC(NCc1ccccc1OC1CCCC1)c1ccccc1 (stereo unspecified) | 14.5 (active) |
| CCC(C)N1C(=O)S/C(=C/c2ccc(Sc3nc4ccccc4[nH]3)o2)C1=O (stereo unspecified) | inactive |
| CCN(CC)C(=O)N1CCN(C(=O)c2ccc(C)cn2)CC1 | inactive |
| Cc1ccc(N(CCC(=O)O)S(=O)(=O)c2cccc(C(F)(F)F)c2)cc1 | inactive |
| CN1C(C(=O)NCC2CC2)CC2Cn3c(nc4ccccc43)C21 (stereo unspecified) | inactive |
| CCn1cc(/C=C(\NC(=O)c2cc(OC)c(OC)c(OC)c2)C(=O)N2CCN(C)CC2)c2ccccc21 | inactive |
| O=C1CC2(CC(c3ccc(Cl)cc3)=NO2)C(=O)N1c1ccccc1 (stereo unspecified) | inactive |
| FC(F)(F)c1cccc(-c2cc3ccccc3nc2N2CCCC2)c1 | inactive |
| Cc1cc(Cl)ccc1C(=O)C1CCCN(C(=O)CCN2CCCO2)C1 (stereo unspecified) | inactive |
| CN1CCN(c2cc3c(cc2F)c(=O)c(C(=O)O)cn3CCF)CC1 | inactive |
| Cc1nc2c(-c3ccc(F)cc3)c(C)nn2c(C)c1CCC(=O)NCc1ccco1 | inactive |
| CCC(c1nnc(SCC(=O)NNC(=O)c2ccccc2)n1Cc1ccccc1)N(C)C (stereo unspecified) | inactive |
| O=C(N/N=C/c1ccc(Cl)c(Cl)c1)c1ccc2nc[nH]c2c1 | inactive |
| O=C(O)CCn1c(SCc2cc(=O)n3ccccc3n2)nc2ccsc2c1=O | inactive |
| CCc1ccc(C(=O)NNC(=O)C2CCN(c3ncnc4sc(C)c(C)c34)CC2)cc1 | inactive |

| SMILES | B-score |
| --- | --- |
| Nc1[nH][nH]c(=O)c1N=Nc1ccc2c(c1)OCO2 | inactive |
| CCOc1ccc(NC(=O)CN(C)CC(=O)Nc2cccc(Cl)c2C)cc1OCC | inactive |
| COc1cccc2c1CCC(NC(C)=O)C2=O (stereo unspecified) | inactive |
| O=C(CC1C(=O)NCCN1C(=O)c1ccc([N+](=O)[O-])cc1)Nc1cccc(Cl)c1 (stereo unspecified) | inactive |
| COc1ccc(-c2nnc(NC(=O)CS(=O)(=O)c3ccc(Cl)cc3)o2)c(OC)c1 | 13.4 (active) |
| CC(=O)c1c(N2CCN(c3ccc(F)cc3)CC2)nc(=S)n(-c2ccccc2)c1C | inactive |
| Nc1ccc(SCCN2C(=O)c3ccccc3C2=O)cc1 | inactive |
| CCCCCCn1cc(C(=O)O)c(=O)c2cc(F)c(N3CCCCC3)cc21 | 12.2 (active) |
| CN(C)c1ccc(/C=C2\NC(=S)N(Cc3ccccc3)C2=O)cc1 | 22.1 (active) |
| CC(=O)N1N=C(c2ccncc2)OC1(Cc1ccccc1)Cc1ccccc1 | inactive |
| O=C(COc1ccccc1)Nc1nonc1NC(=O)COc1ccccc1 | inactive |
| CN1C(CC(=O)Nc2ccc(Br)cc2)c2ccccc2CC1(C)C (stereo unspecified) | inactive |
| CC(C)(C)NCc1cc(Br)ccc1OC1CCCC1 | inactive |
| CCc1ccc(C2C(C#N)=C(N)N(N3CCOCC3)C3=C2C(=O)CC(C)(C)C3)s1 (stereo unspecified) | inactive |
| Cc1ccc(NC(=O)CN2C(=O)NC(C)(c3ccc(Cl)cc3)C2=O)c(Br)c1 (stereo unspecified) | inactive |
| COc1cccc(C2c3[nH]c4ccccc4c3CCN2Cc2cccc(C)n2)c1 (stereo unspecified) | inactive |
| C=CCN1C(=NC(=O)COc2ccccc2)SC2CS(=O)(=O)CC21 (stereo unspecified) | inactive |
| CCn1ccnc1CN1CCCC(C(=O)c2ccc3c4c(cccc24)CC3)C1 (stereo unspecified) | inactive |
| COc1cccc(CNC(=O)C2CC(=O)N(C3CCCCCCC3)C2)c1 (stereo unspecified) | inactive |
| Cc1cccc(C)c1NC(=O)CSc1nc2c([nH]1)c(=O)n(C)c(=O)n2C | inactive |
| CC(=O)N/C(=C/c1ccc(Cl)cc1)C(=O)NCCc1c[nH]c2ccccc12 | inactive |
| CCc1ccc2nc(Nc3ncc(C(C)=O)c(C)n3)nc(C)c2c1 | inactive |
| CN(C)C(CNC(=O)c1ccc(S(=O)(=O)NCc2ccco2)cc1)c1ccccc1 (stereo unspecified) | inactive |
| O=C(COc1ccc2ccc(=O)oc2c1)NCC(O)c1ccccc1 (stereo unspecified) | inactive |

| SMILES | B-score |
| --- | --- |
| CCN1C(=NCCc2cccnc2)N[C@@H](c2ccccc2)[C@H](C(=O)OC)[C@H]1C | inactive |
| COc1ccc(CCC(=O)c2ccc(OC)cc2)cc1 | inactive |
| CCOCCN(C=O)c1cccc(OC)c1 | inactive |
| O=S(=O)(c1cccc(Cn2nnc(-c3ccc(F)cc3)n2)c1)N1CCOCC1 | inactive |
| COc1cccc(-c2cccc(NC(=O)C3CCN(C4CCC4)CC3)c2)c1 | inactive |
| O=C(O)CC(Cn1cnnn1)c1ccccc1 (stereo unspecified) | inactive |
| O=C(COc1ccc(S(=O)(=O)N2CCOCC2)cc1Cl)N1CCOCC1 | inactive |
| CC(NC(=O)CNC(=O)Cc1cccc2ccccc12)c1ccc(S(N)(=O)=O)cc1 (stereo unspecified) | inactive |
| Cc1ccc(NC(=O)c2sc3nc(N)c(C#N)cc3c2N)cc1 | inactive |
| COc1ccc(-n2cc(-c3ccccc3)c3c(=S)nc[nH]c32)cc1 | inactive |
| COc1ccc(NC(=O)CS(=O)(=O)c2ccccc2)cc1 | inactive |
| CCOC(=O)c1sc2nc(CSc3ccccc3)[nH]c(=O)c2c1C | inactive |
| CC1(C)OC(=O)C(=CSc2ccc(C(C)(C)C)cc2)C(=O)O1 | inactive |
| CCOC(=O)c1sc2nc(C)[nH]c(=O)c2c1C | inactive |
| CCCCN=C(N)/C(C(=O)OCC)=C(\O)c1ccc(OC)cc1 | inactive |
| Cc1cccc(CCNS(=O)(=O)c2ccc3c(c2)NC(=O)CO3)c1 | inactive |
| C#CC(C)(C)NC(=O)c1cnc(-c2ccccc2)nc1-c1ccccc1 | inactive |
| [O-][n+]1onc2c1CCc1[nH]c(-c3ccccc3)nc1-2 | inactive |
| O=[N+]([O-])c1ccccc1N/N=C1\CCc2ccccc21 | inactive |
| CN1CCN(CCCCOc2ccccc2-c2ccccc2)CC1 | inactive |

— PubChem BioAssay AID2550 (Johns Hopkins Ion Channel Center, 2010)
